Screening results from PubChem.
Nrf2 ARE act = activates Nrf2 signaling. AREc32 ARE-luciferase reporter (MCF7-derived line), luminescence, 24 h. Potency, µM (series often up to 46.1 µM), for the others: at the highest dose activation, actives largely listed as activators. 0.31% of 410,000 active; also: % of control where 0% means no effect; nearly all actives have a fitted effect of over 65% in size
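Nrf2 activation is followed as ARE-luciferase induction in the AREc32 line after one day of compound treatment; luminescence is read with Steady-Glo.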
A549 tox = counter-screen for Nrf2 inhibitors: cytotoxicity in A549 cells | 0.16% of 390,000 active | A549 ARE-Fluc cells, CellTiter-Fluor viability, 18-24 h | Potency, µM (series often up to 46 µM), for the others: at the highest dose activity change, negative = cytotoxicity, most hits filed as inhibitors; also: % is scaled to controls: 0 for no effect and ±100 for the full control effect
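A549 ARE-Fluc cells in 5% FBS OPTI-MEM, 5000 cells/well, rested 2 h then exposed to compounds in concentration-response for 18-24 h at 37 °C. Viability by CellTiter-Fluor fluorescence (Ex 405/Em 525) after 30 min; luciferase luminescence (BugLite, 15 min, RT) read afterwards.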
Nrf2 block = blocks Nrf2 signaling | A549 ARE-Fluc reporter, luciferase luminescence, 18-24 h | Potency, µM (highest dose often 46 µM), inactives show top-dose activity change, negative = inhibition, most hits filed as inhibitors | 2.1% of 360,000 active | AID 504444; also: % is scaled to controls: 0 for no effect and ±100 for the full control effect; nearly all actives have a fitted effect of over 60% in size
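Reporter: ARE-Fluc in A549. Exposure: 18-24 h, 37 °C, 5% CO2, 5% FBS OPTI-MEM. Readouts: fluorescent cytotoxicity (CellTiter-Fluor), then luminescent Nrf2 signal after BugLite.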
ELG1 DNA repair = blocks ELG1-dependent DNA repair in HEK293T cells | HEK293T ELG1-luciferase reporter, luminescence, 16 h; DNA damage induced by 5-fluorouridine | Potency, µM (series often up to 46.1 µM), inactives show top-dose activity change, negative = inhibition, usual class: inhibitors | 2.3% of 330,000 active | AID 504467; also: % is scaled to controls: 0 for no effect and ±100 for the full control effect; nearly all actives have a fitted effect of over 55% in size
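5-Fluorouridine DNA damage + compound/DMSO, 2,000 cells/well, 16 h, 37 °C/5% CO2. ONE-Glo, 30 min RT, luminescence. Readout = decrease in reporter signal.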
Active calls of the source: *; [ ] = dose if it differs, or a comment. Only some compounds are listed: those with a hit (about 3.7% of all), similar ones and a draw of the others. Calls follow the shape of the dose curve; as a rule, active = well fitted curve in the direction sought with a large enough effect; inconclusive = small, poorly fitted or top-dose-only effect, or another doubt; inactive = no such curve, though single readings can be large; an effect the other way counts as inactive or inconclusive. Potency is read from the fitted curve at half-maximal effect.

Screening COC(=O)Cn1cnc2c(nnn2-c2cccc(OC)c2)c1=O returned Nrf2 ARE act 0%, A549 tox 1%, Nrf2 block -1% and ELG1 DNA repair -1%.
Screening CC(=O)Nc1cccc(NC(=O)c2cc(-c3cccnc3)nc3ccc(Cl)cc23)c1 returned Nrf2 ARE act 5%, A549 tox -7%, Nrf2 block inconclusive and ELG1 DNA repair 21µM*.
Screening CC(C)(C)OC(=O)C[C@H]1C/C=C\C[C@@H](CC(=O)N(CCO)Cc2ccccc2)C(=O)NC[C@@H](c2ccccc2)OC1=O returned Nrf2 ARE act 5%, A549 tox -9%, Nrf2 block 10% and ELG1 DNA repair inconclusive.
`O=C(C1CCCN(S(=O)(=O)c2ccccc2)C1)N1CCCc2ccccc21` (stereo not given) gave Nrf2 ARE act 0%, A549 tox -6%, Nrf2 block inconclusive and ELG1 DNA repair 23µM*.
For Cc1nn(-c2ccccc2)c(C)c1C(=O)OCC(=O)NC12CC3CC(CC(C3)C1)C2 the results were Nrf2 ARE act 6%, A549 tox 0%, Nrf2 block -2% and ELG1 DNA repair 21µM*.
For COC(=O)c1ccc(COc2cccc3c2OC(C)(C)C3)cc1 the results were Nrf2 ARE act -1%, A549 tox 1%, Nrf2 block -13% and ELG1 DNA repair 10%.
`CCC(=O)OC1(C(C)=O)CCC2C3CCC4=CC(=O)CCC4(C)C3CCC21C` (stereo not given) gave Nrf2 ARE act 6%, A549 tox 6% and Nrf2 block 1.2µM*.
Cc1ccc(NC(=O)Nn2cnnc2)cc1Cl was read as Nrf2 ARE act -1%, A549 tox 0%, Nrf2 block 2% and ELG1 DNA repair 7%.
Screening COc1cc(OC)c(C(=O)O/N=C(\N)c2ccc(C)cc2)cc1OC returned Nrf2 ARE act 4%, A549 tox -4%, Nrf2 block inconclusive and ELG1 DNA repair 20%.
For O=C(Nc1ccc([N+](=O)[O-])cc1)Nc1ccc(OC(F)F)c(Cl)c1 the results were Nrf2 ARE act -1%, A549 tox inconclusive, Nrf2 block 21µM* and ELG1 DNA repair inconclusive.
`N#Cc1nccnc1S(=O)(=O)c1cccs1` gave Nrf2 ARE act inconclusive, A549 tox 1%, Nrf2 block -13% and ELG1 DNA repair inconclusive.
`Cc1ccc(NS(=O)(=O)c2cc(C(=O)NCCSc3ccc(C)cc3)ccc2C)cc1` gave Nrf2 ARE act 0%, A549 tox -22%, Nrf2 block 23µM* and ELG1 DNA repair inconclusive.
`COc1ccc(/C=N/NC(=O)c2ccc(CN3c4cccc5cccc(c45)S3(=O)=O)cc2)cc1` gave Nrf2 ARE act 3%, A549 tox 3%, Nrf2 block -9% and ELG1 DNA repair inconclusive.
For COCCCNC(=O)C[C@H]1C[C@H](C(=O)N2CCCCC2)[C@@]2(CCc3ccccc3)c3[nH]c4cc(CCC(=O)N(C)C)ccc4c3CCN2C1=O the results were Nrf2 ARE act 0%, A549 tox 4%, Nrf2 block -13% and ELG1 DNA repair 13%.
Cc1ccc(C(=O)NCCS(=O)(=O)N2CCN(c3ccccc3F)CC2)cc1[N+](=O)[O-] was read as Nrf2 ARE act -1%, A549 tox -13%, Nrf2 block inconclusive and ELG1 DNA repair 21µM*.
`CCOC(CNC(=O)c1cccn2c(=O)c3cc(Cl)ccc3nc12)OCC` gave Nrf2 ARE act 4%, A549 tox 21%, Nrf2 block 11% and ELG1 DNA repair 23µM*.
For COc1cccc(N2CCN(c3ncnc4c3cnn4-c3ccc(C)cc3C)CC2)c1 the results were Nrf2 ARE act -5%, A549 tox inconclusive, Nrf2 block 18µM* and ELG1 DNA repair 3.3µM*.
N#Cc1nc(-c2ccco2)oc1N1CCOCC1 was read as Nrf2 ARE act 13µM*, A549 tox -2% and ELG1 DNA repair -1%.
For CNc1nc(N)c([N+](=O)[O-])c(Nc2ccccc2OC)n1 the results were Nrf2 ARE act -1%, A549 tox -17%, Nrf2 block inconclusive and ELG1 DNA repair inconclusive.
For COC(=O)c1cc2occc2n1Cc1nc(-c2cccc(Br)c2)oc1C the results were Nrf2 ARE act -1%, A549 tox 4% and Nrf2 block 5%.
Cc1cc(C)nc(N/N=C/c2ccccc2OCc2cccc(Br)c2)n1 was read as Nrf2 ARE act 6%, A549 tox 3%, Nrf2 block inconclusive and ELG1 DNA repair 21µM*.
CC1CCc2c(sc(NC(=O)CSc3ncn[nH]3)c2C#N)C1 (stereo not given) was read as Nrf2 ARE act -3%, A549 tox -10%, Nrf2 block 7.3µM* and ELG1 DNA repair -23%.
`Cc1cc(=O)oc2cc(OCc3ccc(C(=O)N4CCN(c5ccc([N+](=O)[O-])cc5)CC4)cc3)ccc12` gave Nrf2 ARE act -2%, A549 tox -10%, Nrf2 block -30% and ELG1 DNA repair inconclusive.
For O=C(Nc1ccc(F)cc1F)c1cc2c(=O)n3ccccc3nc2s1 the results were Nrf2 ARE act 5%, A549 tox -1% and Nrf2 block 15%.
For FC(F)(F)c1ccc(N2CCOCC2)c(Nc2nc3ccccc3n3cnnc23)c1 the results were Nrf2 ARE act 7%, A549 tox 16µM*, Nrf2 block 21µM* and ELG1 DNA repair inconclusive.
Screening CCOc1cc(/C=C2\SC(=O)N(CC(=O)Nc3ccccc3F)C2=O)cc([N+](=O)[O-])c1O returned Nrf2 ARE act 4%, A549 tox inconclusive, Nrf2 block 18µM* and ELG1 DNA repair -13%.
For CCC1CCCCN1CCCNC(=O)CCC(=O)N1CCOc2ccccc21 (stereo not given) the results were Nrf2 ARE act 1%, A549 tox 2%, Nrf2 block 12% and ELG1 DNA repair inconclusive.
Cc1ccc(-c2cc(Cc3ccncc3)c(=O)[nH]n2)cc1 was read as Nrf2 ARE act 0%, A549 tox -2%, Nrf2 block 3% and ELG1 DNA repair -3%.
For Cc1ccc(OCCn2cnc3cc([N+](=O)[O-])ccc3c2=O)cc1 the results were Nrf2 ARE act 0%, A549 tox 11%, Nrf2 block -17% and ELG1 DNA repair 21µM*.
O=S1(=O)CCOC[C@H](Cc2ccccc2)N1Cc1ccc(Cl)cc1 was read as Nrf2 ARE act 9%, A549 tox 6% and Nrf2 block inconclusive.
Cc1csc(=O)n1CCC(=O)OCC(=O)NNC(=O)c1ccc(Cl)cc1 was read as Nrf2 ARE act 2%, A549 tox 5%, Nrf2 block 3% and ELG1 DNA repair 4%.
Screening CCCNC(=O)C1CCN(c2ccc(S(=O)(=O)N3CCOCC3)cc2Cl)CC1 returned Nrf2 ARE act 0%, A549 tox 1%, Nrf2 block -13% and ELG1 DNA repair inconclusive.
O=C(Nc1cccnc1)c1ccc(COc2ccccc2Br)o1 was read as Nrf2 ARE act 0%, A549 tox -13%, Nrf2 block 6.5µM* and ELG1 DNA repair inconclusive.
`COc1ccc(CNC(=O)CSc2n[nH]c(C)c2[N+](=O)[O-])cc1` gave Nrf2 ARE act -1%, A549 tox -7%, Nrf2 block 11% and ELG1 DNA repair 20%.
